Test results as given in the supplement of paper PMC13380429.
Values without a mark were called inactive.

What follows are compounds tested on Vero E6 infected with SARS-CoV-2 (assay: inhibition of SARS-CoV-2 cytopathic effect; higher = more antiviral protection, active = above 15). Details: 1 nM; 48 h.

SMILES | inhibition of SARS-CoV-2 cytopathic effect [%]
CC(C)(C)c1cc(C(C)(C)C)c(NC(=O)c2c[nH]c3ccccc3c2=O)cc1O [ivacaftor] | -1.65
Cc1ccc(NC(=O)CCCCCC(=O)Nc2ccccc2N)cc1 | 2.4
CC(C)(N)Cc1ccccc1 [phentermine] | 2.16
CNC1CC(N)C(O)C(OC2OC(CO)C(O)C3OC4(OC(C(N)CO)C(O)C(O)C4O)OC23)C1O (stereo not given) [Hygromycin B] | -0.42
O=C(O)c1cc(O)c2c(c1)C(=O)c1cccc(O)c1C2=O [rhein] | -0.32
C[C@]12CC[C@@H]3c4ccc(OS(=O)(=O)O)cc4CC[C@H]3[C@@H]1CCC2=O [estropipate] | -1.99
O=C1NS(=O)(=O)c2ccccc21 [saccharin] | 0.13
O=C(O)COc1nn(Cc2ccccc2)c2ccccc12 [bendazac] | -1.4
Nc1ncnc2c1c(-c1cnc3[nH]ccc3c1)nn2C1CCCC1 | -1.07
CC(C)(N)c1nc(-c2ccc(OC(F)(F)F)cc2)c[nH]1 | 0.82
CCCN(CCC)[C@H]1CCc2cccc(O)c2C1 [8-hydroxy-DPAT] | -1.75
Cc1nnsc1C(=O)Nc1ccc(-n2nc(C(F)(F)F)cc2C(F)(F)F)cc1 | -4.22
O=C(O)C(Cl)Cl [dichloroacetate] | 4.14
COC(=O)[C@H](CC(C)C)NC(=O)[C@@H](N)CC(C)C [leucylleucine-methyl-ester] | -2.04
COc1cccc2cc(-c3nc([C@H]4CC[C@H](C(=O)O)CC4)n4ncnc(N)c34)[nH]c12 | 0.22
O=C(O)c1ccccc1Nc1cccc(C(F)(F)F)c1 [flufenamic-acid] | -1.93
O=C(CCc1ccc(O)cc1)c1c(O)cc(O)cc1O [phloretin] | -0.18
N[C@@H](CS)C(=O)O [L-cysteine] | 1.7
CC(C)NCC(O)c1ccc2ccccc2c1 (stereo not given) [pronethalol] | 0.73
O=c1[nH]c2ccccc2n1C1CCN(CCCC(c2ccc(F)cc2)c2ccc(F)cc2)CC1 [pimozide] | 0.44

SMILES | inhibition of SARS-CoV-2 cytopathic effect [%]
CC(C)NCC(O)COc1cccc2ccccc12 (stereo not given) [propranolol] | 0.19
N#C/C(=C\c1cccn1S(=O)(=O)c1cccc([N+](=O)[O-])c1)S(=O)(=O)c1ccc(F)cc1 | -0.59
Cc1csc(S(=O)(=O)N(CC(C)C)c2cc3c(cc2OCc2ccc(C(=O)O)cc2)CCC3)n1 | -2.46
CC(C)[C@@H](C)/C=C/[C@@H](C)[C@H]1CC[C@H]2C3=CC=C4C[C@@H](O)CC[C@]4(C)[C@H]3CC[C@]12C [ergosterol] | -3.22
O=C(NCCO)c1cc(C(=O)NCCO)cc(C(=O)NCCO)c1 | -0.77
C[C@H]1NC(=O)NC1=O [5-methylhydantoin-(D)] | -0.22
COc1ccc(C(=O)c2c(C)n(CCN3CCOCC3)c3cc(I)ccc23)cc1 | -3.57
COP(=O)(OC)OC(c1ccc(Cl)cc1)P(=O)(OC)OC (stereo not given) [mifobate] | -4.41
O=C(Nc1cccc2c(=O)cc(-c3nnn[nH]3)oc12)c1ccc(OCCCCc2ccccc2)cc1 [pranlukast] | -0.09
C#Cc1cncc([C@@H]2CCCN2C)c1 [altinicline] | -3.46
FC(F)(F)Oc1ccc2nc(-c3ccc(OCCOCCOc4ccc(-c5nc6ccc(OC(F)(F)F)cc6[nH]5)nc4)cn3)[nH]c2c1 | -0.41
Nc1ncnc2c1ncn2[C@@H]1O[C@H](COP(=O)(O)O)[C@@H](O)[C@H]1O [adenosine-phosphate] | -6.5
CC(C)Oc1cccc(CC(=O)N2CCC[C@](CC[N+]34CCC(c5ccccc5)(CC3)CC4)(c3ccc(Cl)c(Cl)c3)C2)c1 | 1.67
Cc1ccc2c(c1)[C@]13CCCC[C@@H]1[C@H](C2)N(C)CC3 [dimemorfan] | 0
OC[C@H]1O[C@@H](c2ccc(F)c(Cc3cc4ccccc4s3)c2)[C@H](O)[C@@H](O)[C@@H]1O [ipragliflozin-L-proline] | 0.82
N#CCC(=O)c1ccccc1 | 4.1
CC[C@@H](C(N)=O)N1CCCC1=O [levetiracetam] | 0.86
CCC[C@@H]1C[C@@H](C(=O)N[C@@H]([C@H]2O[C@H](SC)[C@H](O)[C@@H](O)[C@H]2O)[C@@H](C)O)N(C)C1 [lincomycin] | 1.22
O=C(OCCOCCO)c1ccccc1Nc1cccc(C(F)(F)F)c1 [etofenamate] | 1.16
CC1(C)[C@@H]2C[C@@H](O)[C@@](C)(O)[C@H]1C2 [2,3-cis/exo-pinanediol] | -0.96
